In article PMC11006913 one finds binding signal data, which are given here for six sequences.

Common to all, as to test: PBM; 200 nM protein, PBS
Common to all, as to settings: dsDNA, one strand shown

Test [1] concerns the target PRRX1 (Homo sapiens, UniProt P54821 80-166, F113S).
Test [2] concerns the target HOXD13 (Homo sapiens, UniProt P35453 263-343, T313R).
The target of test [3] is HOXD13 (Homo sapiens, UniProt P35453 263-343).
In test [4] the target is HOXD13 (Homo sapiens, UniProt P35453 263-343, T313A).
HOXD13 (Homo sapiens, UniProt P35453 263-343, T313A), sequence (P35453 263-343 T313A): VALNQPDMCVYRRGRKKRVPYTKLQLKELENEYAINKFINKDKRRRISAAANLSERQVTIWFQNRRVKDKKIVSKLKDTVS
Test [5] has as its target PRRX1 (Homo sapiens, UniProt P54821 80-166).
Test [6] concerns the target HESX1 (Homo sapiens, UniProt Q9UBX0 95-180).
Test [7] addresses ALX3 (Homo sapiens, UniProt O95076 139-225, N203Q).
The target of test [8] is ALX3 (Homo sapiens, UniProt O95076 139-225).
ALX3 (Homo sapiens, UniProt O95076 139-225), sequence (O95076 139-225): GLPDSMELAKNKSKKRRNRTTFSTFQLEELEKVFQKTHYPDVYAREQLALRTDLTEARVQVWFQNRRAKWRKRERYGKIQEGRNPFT
Test [9] addresses VAX1 (Homo sapiens, UniProt Q5SQQ9 86-172).
The target of test [10] is ALX3 (Homo sapiens, UniProt O95076 139-225, L168Q).
ALX3 (Homo sapiens, UniProt O95076 139-225, L168Q), sequence (O95076 139-225 L168Q): as the sequence (O95076 139-225) above, with L30Q counted along it
Test [11] has as its target ALX3 (Homo sapiens, UniProt O95076 139-225, L168V).
Test [12] addresses VAX1 (Homo sapiens, UniProt Q5SQQ9 86-172, T142I).
For test [13], the target named is ALX3 (Homo sapiens, UniProt O95076 139-225, N203S).
ALX3 (Homo sapiens, UniProt O95076 139-225, N203S), sequence (O95076 139-225 N203S): as the sequence (O95076 139-225) above, with N65S counted along it
The target in test [14] is VAX1 (Homo sapiens, UniProt Q5SQQ9 86-172, K157R).
VAX1 (Homo sapiens, UniProt Q5SQQ9 86-172, K157R), sequence (Q5SQQ9 86-172 K157R): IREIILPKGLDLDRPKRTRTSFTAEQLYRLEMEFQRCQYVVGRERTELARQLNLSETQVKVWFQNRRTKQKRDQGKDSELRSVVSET
Test [15] deals with HOXA2 (Homo sapiens, UniProt O43364 129-215, R185T).
HOXA2 (Homo sapiens, UniProt O43364 129-215, R185T), sequence (O43364 129-215 R185T): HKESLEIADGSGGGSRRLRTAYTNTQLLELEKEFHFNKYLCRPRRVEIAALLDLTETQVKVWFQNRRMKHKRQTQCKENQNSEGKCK
The target of test [16] is ALX1 (Homo sapiens, UniProt Q15699 118-204, L144V).
ALX1 (Homo sapiens, UniProt Q15699 118-204, L144V), sequence (Q15699 118-204 L144V): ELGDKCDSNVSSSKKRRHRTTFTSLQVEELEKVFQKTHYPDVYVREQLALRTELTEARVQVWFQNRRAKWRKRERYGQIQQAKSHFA
For test [17], the target named is PITX2 (Homo sapiens, UniProt Q99697 72-157).
The target of test [18] is HOXA2 (Homo sapiens, UniProt O43364 129-215, R185K).
HOXA2 (Homo sapiens, UniProt O43364 129-215, R185K), sequence (O43364 129-215 R185K): as the sequence (O43364 129-215 R185T) above, with T57K counted along it
The target of test [19] is ALX1 (Homo sapiens, UniProt Q15699 118-204, L144R).
ALX1 (Homo sapiens, UniProt Q15699 118-204, L144R), sequence (Q15699 118-204 L144R): as the sequence (Q15699 118-204 L144V) above, with V27R counted along it
For test [20], the target named is HOXA2 (Homo sapiens, UniProt O43364 129-215, Y150S).
HOXA2 (Homo sapiens, UniProt O43364 129-215, Y150S), sequence (O43364 129-215 Y150S): as the sequence (O43364 129-215 R185T) above, with Y22S, T57R counted along it
For test [21], the target named is ALX1 (Homo sapiens, UniProt Q15699 118-204).
ALX1 (Homo sapiens, UniProt Q15699 118-204), sequence (Q15699 118-204): as the sequence (Q15699 118-204 L144V) above, with V27L counted along it
Test [22] has as its target HOXA2 (Homo sapiens, UniProt O43364 129-215).
For test [23], the target named is MSX2 (Homo sapiens, UniProt P35548 130-214, R199I).
MSX2 (Homo sapiens, UniProt P35548 130-214, R199I), sequence (P35548 130-214 R199I): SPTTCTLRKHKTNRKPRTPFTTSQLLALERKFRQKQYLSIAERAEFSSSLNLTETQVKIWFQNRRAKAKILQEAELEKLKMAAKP
Test [24] addresses MSX2 (Homo sapiens, UniProt P35548 130-214).
Test [25] concerns the target HESX1 (Homo sapiens, UniProt Q9UBX0 95-180, R109Q).
Test [26] addresses MSX2 (Homo sapiens, UniProt P35548 130-214, F161Y).
In test [27] the target is HESX1 (Homo sapiens, UniProt Q9UBX0 95-180, F115L).
HESX1 (Homo sapiens, UniProt Q9UBX0 95-180, F115L), sequence (Q9UBX0 95-180 F115L): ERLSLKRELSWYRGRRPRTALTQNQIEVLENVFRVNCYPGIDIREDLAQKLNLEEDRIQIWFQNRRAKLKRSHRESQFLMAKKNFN
Test [28] concerns the target T1, NKX2-6 (Homo sapiens, UniProt A6NCS4 118-204, R150C).
T1 sequence: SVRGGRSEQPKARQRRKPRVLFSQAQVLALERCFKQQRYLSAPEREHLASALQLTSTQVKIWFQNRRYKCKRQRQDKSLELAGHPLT

ALX3 (Homo sapiens, UniProt O95076 139-225, L168V), sequence (O95076 139-225 L168V): as the sequence (O95076 139-225) above, with L30V counted along it
PRRX1 (Homo sapiens, UniProt P54821 80-166, F113S), sequence (P54821 80-166 F113S): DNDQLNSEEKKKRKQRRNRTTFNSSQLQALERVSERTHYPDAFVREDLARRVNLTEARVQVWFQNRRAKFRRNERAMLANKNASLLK
PRRX1 (Homo sapiens, UniProt P54821 80-166), sequence (P54821 80-166): as the sequence (P54821 80-166 F113S) above, with S34F counted along it
ALX3 (Homo sapiens, UniProt O95076 139-225, N203Q), sequence (O95076 139-225 N203Q): as the sequence (O95076 139-225) above, with N65Q counted along it
VAX1 (Homo sapiens, UniProt Q5SQQ9 86-172), sequence (Q5SQQ9 86-172): as the sequence (Q5SQQ9 86-172 K157R) above, with R72K counted along it
VAX1 (Homo sapiens, UniProt Q5SQQ9 86-172, T142I), sequence (Q5SQQ9 86-172 T142I): as the sequence (Q5SQQ9 86-172 K157R) above, with T57I, R72K counted along it
HOXA2 (Homo sapiens, UniProt O43364 129-215), sequence (O43364 129-215): as the sequence (O43364 129-215 R185T) above, with T57R counted along it
HESX1 (Homo sapiens, UniProt Q9UBX0 95-180), sequence (Q9UBX0 95-180): as the sequence (Q9UBX0 95-180 F115L) above, with L21F counted along it
HESX1 (Homo sapiens, UniProt Q9UBX0 95-180, R109Q), sequence (Q9UBX0 95-180 R109Q): as the sequence (Q9UBX0 95-180 F115L) above, with R15Q, L21F counted along it
MSX2 (Homo sapiens, UniProt P35548 130-214, F161Y), sequence (P35548 130-214 F161Y): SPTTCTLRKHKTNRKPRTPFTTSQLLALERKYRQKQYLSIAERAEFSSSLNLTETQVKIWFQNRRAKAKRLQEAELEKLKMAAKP
HOXD13 (Homo sapiens, UniProt P35453 263-343), sequence (P35453 263-343): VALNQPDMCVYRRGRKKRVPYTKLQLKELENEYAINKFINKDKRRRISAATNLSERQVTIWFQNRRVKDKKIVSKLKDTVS
MSX2 (Homo sapiens, UniProt P35548 130-214), sequence (P35548 130-214): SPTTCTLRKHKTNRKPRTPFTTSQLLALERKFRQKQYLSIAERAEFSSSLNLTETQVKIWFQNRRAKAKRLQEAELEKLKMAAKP
HOXD13 (Homo sapiens, UniProt P35453 263-343, T313R), sequence (P35453 263-343 T313R): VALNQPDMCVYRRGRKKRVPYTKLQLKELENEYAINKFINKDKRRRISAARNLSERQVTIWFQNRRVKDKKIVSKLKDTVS

On to GGCCTACC, for which the binding signal was 9.31 upbm affinity estimate (log intensity, higher = more binding, comparable within an allelic series) in test [1]; 9.55 upbm affinity estimate (log intensity, higher = more binding, comparable within an allelic series) in test [2]; 9.49 upbm affinity estimate (log intensity, higher = more binding, comparable within an allelic series) in test [3]; 9.59 upbm affinity estimate (log intensity, higher = more binding, comparable within an allelic series) in test [4]; 9.37 upbm affinity estimate (log intensity, higher = more binding, comparable within an allelic series) in [5].

With CGTAAGTA, the binding signal is 10 upbm affinity estimate (log intensity, higher = more binding, comparable within an allelic series) in test [1]; 7.17 upbm affinity estimate (log intensity, higher = more binding, comparable within an allelic series) in test [6]; 11 upbm affinity estimate (log intensity, higher = more binding, comparable within an allelic series) in test [5].

As for AGCCGGGC, the binding signal in [1] is 8.99 upbm affinity estimate (log intensity, higher = more binding, comparable within an allelic series); in [7] it was 7.69 upbm affinity estimate (log intensity, higher = more binding, comparable within an allelic series); in [8], 7.71 upbm affinity estimate (log intensity, higher = more binding, comparable within an allelic series); in [9] it was 7 upbm affinity estimate (log intensity, higher = more binding, comparable within an allelic series); in [10] it was 7.68 upbm affinity estimate (log intensity, higher = more binding, comparable within an allelic series); in test [11], 7.64 upbm affinity estimate (log intensity, higher = more binding, comparable within an allelic series). Moreover, the binding signal in test [12] is 7.24 upbm affinity estimate (log intensity, higher = more binding, comparable within an allelic series); in test [13], 7.72 upbm affinity estimate (log intensity, higher = more binding, comparable within an allelic series); in [5], 9.33 upbm affinity estimate (log intensity, higher = more binding, comparable within an allelic series); in test [14], 6.91 upbm affinity estimate (log intensity, higher = more binding, comparable within an allelic series).

On to CCGGCCAG, for which the binding signal was 8.97 upbm affinity estimate (log intensity, higher = more binding, comparable within an allelic series) in test [1]; 7.26 upbm affinity estimate (log intensity, higher = more binding, comparable within an allelic series) in [15]; 6.59 upbm affinity estimate (log intensity, higher = more binding, comparable within an allelic series) in test [16]; 7.68 upbm affinity estimate (log intensity, higher = more binding, comparable within an allelic series) in [7]; 7.87 upbm affinity estimate (log intensity, higher = more binding, comparable within an allelic series) in [17]; 9.96 upbm affinity estimate (log intensity, higher = more binding, comparable within an allelic series) in test [18]. The binding signal in [19] is 6.61 upbm affinity estimate (log intensity, higher = more binding, comparable within an allelic series); in [8], 7.75 upbm affinity estimate (log intensity, higher = more binding, comparable within an allelic series); in test [9], 6.85 upbm affinity estimate (log intensity, higher = more binding, comparable within an allelic series); in test [10] it was 7.66 upbm affinity estimate (log intensity, higher = more binding, comparable within an allelic series); in [11], 7.61 upbm affinity estimate (log intensity, higher = more binding, comparable within an allelic series); in test [12], 6.97 upbm affinity estimate (log intensity, higher = more binding, comparable within an allelic series). Also, the binding signal in [20] is 10.3 upbm affinity estimate (log intensity, higher = more binding, comparable within an allelic series); in test [21] it was 6.55 upbm affinity estimate (log intensity, higher = more binding, comparable within an allelic series); in test [13], 7.66 upbm affinity estimate (log intensity, higher = more binding, comparable within an allelic series); in test [5], 9.42 upbm affinity estimate (log intensity, higher = more binding, comparable within an allelic series); in test [22], 7.18 upbm affinity estimate (log intensity, higher = more binding, comparable within an allelic series); in test [14], 6.86 upbm affinity estimate (log intensity, higher = more binding, comparable within an allelic series).

As for AATTATTG, the binding signal is 11.1 upbm affinity estimate (log intensity, higher = more binding, comparable within an allelic series) in [1]; 12.3 upbm affinity estimate (log intensity, higher = more binding, comparable within an allelic series) in [23]; 11.1 upbm affinity estimate (log intensity, higher = more binding, comparable within an allelic series) in [19]; 13.4 upbm affinity estimate (log intensity, higher = more binding, comparable within an allelic series) in [24]; 8.57 upbm affinity estimate (log intensity, higher = more binding, comparable within an allelic series) in test [25]; 9.77 upbm affinity estimate (log intensity, higher = more binding, comparable within an allelic series) in [11]. Moreover, the binding signal was 13.1 upbm affinity estimate (log intensity, higher = more binding, comparable within an allelic series) in test [26] and 8.02 upbm affinity estimate (log intensity, higher = more binding, comparable within an allelic series) in test [27].

On to CACGTGGC, for which the binding signal in [1] is 9.17 upbm affinity estimate (log intensity, higher = more binding, comparable within an allelic series); in test [28] it was 9.61 upbm affinity estimate (log intensity, higher = more binding, comparable within an allelic series); in [5], 9.4 upbm affinity estimate (log intensity, higher = more binding, comparable within an allelic series).
